# CDC25B CDK2 inh: human CDC25B-CDK2/CyclinA binding inhibition; P30305+P24941; HTRF CDC25B-CDK2/CyclinA binding, anti-His/anti-Flag; hits give high values; z-score (no concentration beside the values); 0.72% of 94,000 active; in the data active = z-score above about 3.2
# TAR Tat displ: HIV-1 TAR-Tat binding disruption | z-score (concentration not given with the values) | HIV-1 TAR RNA, Tat peptide displacement FRET; hits give high values | 0.6% of 100,000 active | AID 1259389; active = z-score of 3 or more in at least 2 runs
# Hits are given with their value; 0 = inactive; - = no result shown. This is a sample that favours compounds with a hit; in the whole collection about 0.9% have one here.
SMILES,CDC25B CDK2 inh,TAR Tat displ
CC(=O)Nc1c2n(c3ccc(F)cc13)CC(C)(C(=O)NC1CCCCC1)N(C(C)C)C2=O (stereo not given),-,18
Cc1cc2nc(CSc3nnc(NC(=O)c4ccccc4F)s3)cc(=O)n2o1,-,0
CS(=O)(=O)CCC(C(=O)NCc1cccs1)N1Cc2ccccc2C1=O (stereo not given),-,0
O=c1c(O[C@@H]2O[C@H](CO)[C@H](O)[C@H](O)[C@H]2O)c(-c2ccc(O)c(O)c2)oc2cc(O)cc(O)c12,-,27
COc1cc2c(cc1OC)C1=C(C#N)CN(c3ccc(C)c(C)c3)CN1CC2,15,0
COc1cccc(Nc2c3c(nc4ncnn24)CCCC3)c1,-,0
O=C(NCc1cccnc1)c1nnc(-c2ccc3c(c2)OCO3)o1,0,0
O=S(=O)(NCc1ccc(-c2csnn2)cc1)c1cc(C(F)(F)F)cc(C(F)(F)F)c1,0,-
CN(C)[C@@H]1C(=O)C(C(=O)NCN2CCCC2)=C(O)[C@@]2(O)C(=O)C3=C(O)c4c(O)cccc4[C@@](C)(O)C3CC12 (stereo not given in full),-,14
Clc1cc2c(cc1Cl)Nc1cc(Cl)c(Cl)cc1N2,0,-
Cc1cc(O)c2c(c1)C(=O)c1cc(O)cc(O)c1C2=O,0,0
O=C1C(Nc2ccc(F)cc2)=C(N2CCCCC2)C(=O)c2ccccc21,8,-
Cn1c(CSc2ccccc2)n[nH]c1=S,0,-
CCCCNc1cc(C)nc2nc(-c3ccc(C)cc3)nn12,0,0
CCOC(=O)CNC(=O)c1cnc(N2CCOCC2)nc1C,-,0
COc1cc(-c2oc3cc(O)cc(O)c3c(=O)c2O[C@@H]2O[C@H](CO)[C@@H](O)[C@H](O)[C@H]2O)ccc1O,-,0
CC(C)Nc1cc(N2CCOCC2)c2noc3c2c1C(=O)c1ccccc1-3,0,6.2
O=C1c2ccccc2-c2onc3c(N4CCOCC4)cc(Nc4ccc(F)cc4)c1c23,12.7,0
CC1=C(C#N)c2nc(N)c(C#N)c(C)c2/C1=C/c1ccc(-c2ccc(C(=O)O)c(Cl)c2)o1,5.1,-
COc1ccc2ccccc2c1C1CC(=O)N2CN(c3ccccc3)CSC2=C1C#N (stereo not given),4.82,0
N#Cc1c(-c2cccnc2)cc(-c2ccc(F)cc2)nc1N,0,0
COc1cccc(C2CC(=O)N3CN(c4ccccc4)CSC3=C2C#N)c1 (stereo not given),0,0
Clc1ccc(-c2nc3ncccn3c2NCc2ccccc2)cc1,-,0
O=C(O)c1cc(-c2cccc(Br)c2)nc2n[nH]c(-c3ccccc3)c12,-,0
Cc1nc2c(c(C)nn2C(C)(C)C)c(C)c1CCC(=O)NC(C)C,0,0
SMILES,CDC25B CDK2 inh,TAR Tat displ
O=C(Nc1ccc(F)cc1F)C1CCCN(S(=O)(=O)c2ccc3[nH]c(=O)oc3c2)C1 (stereo not given),-,0
Cc1nc(-c2csc(S(=O)(=O)Nc3ccc(Cl)cc3F)c2)no1,-,0
CCCCN1CCS(=O)(=O)c2c(Cl)c(N3CCOCC3)nc(Oc3ccc(F)cc3)c21,0,0
COc1cccc(-c2nc3c(c(=O)[nH]2)Cc2cc(Cl)ccc2O3)c1O,0,4.89
Cc1cc(=O)n2c(C(=O)Nc3ccc(Cl)cc3)c(C(=O)Nc3ccccc3)sc2n1,0,0
O=C(C1COc2cc(S(=O)(=O)Nc3ccccc3)ccc2O1)N1CCOCC1 (stereo not given),-,0
COc1cccc(C2CC(=O)N3CN(c4ccc(OC)c(OC)c4)CSC3=C2C#N)c1 (stereo not given),7.5,0
Cc1cc(-c2ccc(S(=O)(=O)Nc3ccc(Cl)cc3C)s2)on1,-,0
COc1cc(OC)c(NC(=O)c2cc(CN3CCCC3)on2)cc1Cl,-,0
CCN(CC)c1nc(Nc2ccc(C)c(C)c2)c2cnn(C)c2n1,-,0
NC(=O)c1sc2nc3c(c(-c4ccc(Cl)cc4)c2c1N)CCCCC3,0,-
COc1cc(CNC(=O)c2sc3nc(-c4ccncc4)ccc3c2N)cc(OC)c1,0,0
O=C(Nc1ccc(S(=O)(=O)Nc2ncccn2)cc1)c1nn(-c2ccccc2)ccc1=O,0,0
CC1=C(c2ccccc2)S(=O)(=O)N=C1Nc1cccnc1,0,0
O=C(O[C@@H]1Cc2c(O)cc(O)cc2O[C@@H]1c1cc(O)c(=O)c2c(O)c(O)cc([C@H]3Oc4cc(O)cc(O)c4C[C@H]3OC(=O)c3cc(O)c(O)c(O)c3)c2c1)c1cc(O)c(O)c(O)c1,-,26
O=C(O)c1ccc2nc3c(nc2c1)-c1cccc2cccc-3c12,0,5.9
CC1=CC(=O)N(c2nc(-c3ccc(Cl)cc3)cs2)C1=O,0,-
COc1ccc(Nc2nc3c4ccccc4n(C(C)=O)c3s2)cn1,14,0
COc1cc(-c2nc(-c3ccccc3)c(-c3cccs3)[nH]2)cc(OC)c1O,0,-
CCOC(=O)c1cn2c3c(ccc(Cl)c3c1=O)OC(C)C2 (stereo not given),-,17.5
N#Cc1cccc(C#N)c1Oc1ccc(NC(=O)c2ccc(Cl)cc2)cc1,0,-
O=C1Cc2cc(S(=O)(=O)NCCCc3ccccc3)cc3c2N1CCC3,-,0
Cc1ccsc1CCNS(=O)(=O)c1ccc2c(c1)NC(=O)C(C)CS2 (stereo not given),-,0
O=C(O)C1Cc2c([nH]c3ccccc23)CN1 (stereo not given),16,-
Cc1cc2nc(NC3=NCN(CCN4CCOCC4)CN3)nc(C)c2cc1C,11,-
SMILES,CDC25B CDK2 inh,TAR Tat displ
COc1ccc(N2CSC3=C(C#N)C(c4c(OC)ccc5ccccc45)CC(=O)N3C2)c(OC)c1 (stereo not given),3.75,0
O=C(CSc1nc2ccc(NC(=O)c3ccco3)cc2s1)Nc1nccs1,0,0
CC(C)CNc1cc(N2CCN(C(=O)c3ccco3)CC2)c2noc3c2c1C(=O)c1ccccc1-3,0,0
Cc1cc(F)ccc1S(=O)(=O)NCCc1sc2nc(-c3ccc(F)cc3)nn2c1C,-,0
O=C1CC(c2ccc(-c3ccccc3)cc2)c2cc3c(cc2N1)OCCO3 (stereo not given),0,0
O=C(O[C@@H]1Cc2c(O)cc(O)cc2O[C@@H]1c1cc(O)c(O)c(O)c1-c1c([C@H]2Oc3cc(O)cc(O)c3C[C@H]2OC(=O)c2cc(O)c(O)c(O)c2)cc(O)c(O)c1O)c1cc(O)c(O)c(O)c1,-,29
Cn1c(=O)n(Cc2ccccc2F)c(=O)c2c1nc1n2CCN1Cc1ccco1,-,4.65
COc1ccc(N2CSC3=C(C#N)C(c4ccc(Cl)cc4)CC(=O)N3C2)cc1OC (stereo not given),0,0
O=C1c2ccccc2-c2onc3c(N4CCOCC4)cc(N4CCOCC4)c1c23,0,0
Cc1cc(C)n2c(n1)nc1ccccc12,0,-
CN(C)c1cc(-c2cccc([N+](=O)[O-])c2)oc(=O)c1Cl,0,-
COC(=O)C1=C(C(=O)OC)SC(=C2C(=S)C(C)(C)Nc3ccc(C)cc32)S1,18,0
CCNc1nc(NC(C)C)c2cnn(C)c2n1,-,0
CCN1CCN(C(=O)c2oc3ccc4c(c3c2C)C(=O)CC2(CCCCC2)O4)CC1,0,0
Cc1nn(C(C)C(=O)NC2CCCc3ccccc32)c(=O)c2cc3occc3n12 (stereo not given),0,0
CN1CCc2cc(NC(=O)Nc3cccnc3)ccc21,22.8,-
Cc1ccc(NC(=O)CN(c2cccc(Cl)c2C)S(C)(=O)=O)cc1Cl,0,-
COc1cc(C2CC(=O)N3CN(c4ccc(C)cc4)CSC3=C2C#N)cc(Br)c1O (stereo not given),0,0
COC(=O)c1cc2oc3ccccc3c2n1CC(=O)NCc1ccco1,0,8
CSc1ccccc1C(=O)c1ccccc1C(=O)O,0,-
O=C(NCCN1CCCC1)c1cnc2sc(N3CCOCC3)nn2c1=O,-,0
C[C@@H]1O[C@@H](OC[C@H]2O[C@@H](Oc3c(-c4ccc(O)c(O)c4)oc4cc(O)cc(O)c4c3=O)[C@H](O)[C@@H](O)[C@@H]2O)[C@H](O)[C@H](O)[C@H]1O,-,11
COc1ccccc1Cn1cc2c(-c3ccc(F)cc3)nnc-2c2cc3c(cc21)OCO3,0,0
COC(=O)C(C)SC1=NS(=O)(=O)c2cc(Cl)ccc2N1 (stereo not given),-,0

# High-throughput results: PubChem BioAssay, Center for Chemical Genomics, University of Michigan
